Results as given in PubChem BioAssay.

Legend:
[1] = tested on: Human papillomavirus type 1a protein E7 (residues 44-93); test: small molecules binding HPV E7 44-93 – biochemical, small-molecule microarray, residues 44-93, 635 nm fluorescence, primary screen (AID 1108); details: fluorescence 635 nm, higher = more signal;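 note: E7 fragment applied at 1 µg/mL in TBST for 1 h at 4 C; score combines spot fluorescence with its signal to noise ratio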
[2] = hepatitis C replication reporter changes, two-sided – Huh7 cells, luciferase reporter, HCV replication inhibitor project, primary screen (AID 1109); details: Huh7 HCV replicon luciferase reporter, 48 h; higher = more signal;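 note: huh7 hepatoma cells harbouring a luciferase neomycin HCV replicon reporter; luciferase luminescence as measure of HCV replicon replication; test concentration not given here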
[3] = biological target: Left-right determination factor 2 (Homo sapiens) (UniProt O00292); test: small molecules binding LEFTY2 protein – biochemical, small-molecule microarray, 635 nm fluorescence scan, primary screen (AID 1110); details: higher = more signal
Sequence of Left-right determination factor 2 (Homo sapiens) (O00292 whole entry, looked up): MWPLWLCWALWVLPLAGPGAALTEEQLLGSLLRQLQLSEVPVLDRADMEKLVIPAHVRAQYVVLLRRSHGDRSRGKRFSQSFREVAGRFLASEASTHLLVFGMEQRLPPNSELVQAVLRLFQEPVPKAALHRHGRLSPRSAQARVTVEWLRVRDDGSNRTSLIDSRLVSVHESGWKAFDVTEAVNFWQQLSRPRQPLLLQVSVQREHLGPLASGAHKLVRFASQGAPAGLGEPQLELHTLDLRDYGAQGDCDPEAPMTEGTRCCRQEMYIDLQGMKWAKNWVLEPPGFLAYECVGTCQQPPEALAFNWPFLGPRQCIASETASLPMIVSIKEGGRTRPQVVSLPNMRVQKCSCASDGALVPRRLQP

[4] = biological target: Calmodulin-1 (Homo sapiens) (UniProt P0DP23); test: small molecules binding calmodulin-1 with EGTA – biochemical, small-molecule microarray, Cy5-labelled CALM1, profiling panel (AID 1111); details: Cy5-CALM1 binding fluorescence, higher = more signal;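 note: labelled calmodulin applied in Tris saline Tween buffer holding calcium plus EGTA and DTT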
[5] = biological target: Calmodulin-1 (Homo sapiens) (UniProt P0DP23); test: small molecules binding Ca-loaded calmodulin-1 – biochemical, small-molecule microarray, Cy5-labelled CALM1, plus calcium, artefact control for SMM control-protein annotation, profiling panel (AID 1112); details: Cy5-CALM1 binding fluorescence, higher = more signal;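 note: score merges spot fluorescence with signal to noise from triplicate slides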
[6] = probe aWnt5a binding to arrayed compounds – biochemical, biotinylated probe, 635/667 nm fluorescence, primary screen (AID 1113); details: small-molecule microarray, higher = more signal;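 note: score merges 667 nm fluorescence intensity with signal-to-noise per printed feature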
[7] = probe aShh binding to arrayed compounds – biochemical, biotinylated probe, 635/667 nm fluorescence, primary screen (AID 1114); details: small-molecule microarray, higher = more signal;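 note: probe is biotin-labelled aShh protein from a stem cell growth factor screen; measures binding of labelled protein to compounds printed on the slide; score merges feature fluorescence at 667 nm with signal-to-noise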
[8] = probe aNog binding to arrayed compounds – biochemical, biotinylated probe, 635/667 nm fluorescence, primary screen (AID 1115); details: small-molecule microarray, higher = more signal;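 note: probe is biotinylated aNog protein used at 0.15 µg/mL for 1 h at 4 C; z-score combines 667 nm fluorescence of each spot with its signal to noise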
[9] = biological target: Torsin-1A-interacting protein 1 (Homo sapiens) (UniProt Q5JTV8); test: compound microarray binding of lysate hLAP1 – cell lysate, small-molecule microarray, COS7 lysate, 635/667 nm fluorescence, primary screen (AID 1116); details: 635 nm fluorescence, higher = more signal
Sequence of Torsin-1A-interacting protein 1 (Homo sapiens) (Q5JTV8 whole entry, looked up): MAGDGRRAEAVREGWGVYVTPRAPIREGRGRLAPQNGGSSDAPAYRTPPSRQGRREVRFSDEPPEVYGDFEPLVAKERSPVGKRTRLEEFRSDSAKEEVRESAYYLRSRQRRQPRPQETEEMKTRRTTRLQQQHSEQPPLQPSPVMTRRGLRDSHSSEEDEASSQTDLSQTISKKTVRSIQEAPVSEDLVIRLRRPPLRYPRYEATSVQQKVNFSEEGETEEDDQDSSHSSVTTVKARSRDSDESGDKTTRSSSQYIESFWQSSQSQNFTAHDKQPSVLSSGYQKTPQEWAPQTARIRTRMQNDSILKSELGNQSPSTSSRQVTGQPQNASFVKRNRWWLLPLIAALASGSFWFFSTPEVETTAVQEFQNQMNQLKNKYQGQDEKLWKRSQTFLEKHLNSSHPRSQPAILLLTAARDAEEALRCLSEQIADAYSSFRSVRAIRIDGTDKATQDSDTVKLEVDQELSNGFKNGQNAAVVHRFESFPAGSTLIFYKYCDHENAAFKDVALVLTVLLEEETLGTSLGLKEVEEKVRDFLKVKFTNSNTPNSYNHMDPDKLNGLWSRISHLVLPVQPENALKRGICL

[10] = biological target: Alpha-bungarotoxin (Bungarus multicinctus) (UniProt P60615); test: compounds binding labelled alpha-BTX control protein – biochemical, small-molecule microarray, Alexa647 label, 635/667 nm fluorescence, artefact control for SMM control protein annotation, profiling panel (AID 1117); details: alpha-BTX-A647 binding fluorescence, higher = more signal
Sequence of Alpha-bungarotoxin (Bungarus multicinctus) (P60615 whole entry, looked up): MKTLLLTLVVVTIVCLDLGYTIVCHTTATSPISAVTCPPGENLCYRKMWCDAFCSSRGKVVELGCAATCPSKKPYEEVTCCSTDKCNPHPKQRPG

Row | Compound | composite z-score [1] | z-score [2] | composite z-score [3] | composite z-score [4] | composite z-score [5] | composite z-score [6] | composite z-score [7] | composite z-score [8] | composite z-score [9] | composite z-score [10]
1 | COc1ccc([Si](C)(C)[C@H]2[C@H](CCO)O[C@@]3(C(=O)N(Cc4ccccc4)c4ccc(N5CCCCC5=O)cc43)[C@@H]2C)cc1 | 0.668 | -5.03 | -0.161 | 0.674 | 0.167 | -0.0685 | -0.156 | -0.135 | 0.652 | 0.883
2 | O=C1OCCC/C=C\[C@H]2OC34C=CCN(c5ccc6ccccc6c5)C(=O)[C@H]3N(CCCCCO)C(=O)[C@@H]4C12 (stereo not given in full) | -2.53 | -0.57 | -1.07 | -0.381 | -0.645 | -0.28 | 0.0141 | -0.0428 | -1.28 | -0.23
3 | CCOc1ccc(N2C(=O)CSC2c2cccc([N+](=O)[O-])c2)cc1 (stereo not given) | 1.35 | -0.343 | 0.216 | 0.847 | 0.615 | -0.0383 | 0.0796 | -0.194 | 0.143 | 1.5
4 | CCCCN1CC=CC23O[C@@H]4C=CCOC(=O)[C@@H]4[C@H]2C(=O)N(CCCCCCO)[C@@H]3C1=O (stereo not given in full) | -0.477 | -0.672 | -1.18 | -1.01 | 0.224 | -0.203 | -0.138 | 0.193 | 1.41 | -1.35
5 | Cc1ccc(S[C@]2(C(=O)O)CC(=O)N(Cc3ccccc3C(F)(F)F)[C@@H]2c2ccc(CO)cc2I)cc1 | 0.4 | -1.26 | -1.66 | -0.633 | -0.711 | -0.12 | -0.315 | -0.322 | -0.327 | -0.247
6 | C=C(CCCC)/C(=C/C[C@@H](OC(C)=O)c1cccc(OCCO)c1)c1cnc2ccccc2c1 | 0.571 | -1.32 | 0.257 | -0.18 | -0.387 | -0.124 | -0.0709 | 0.123 | 0.314 | 1.07
7 | C=CCOC(=O)[C@H]1[C@@H]2C(=O)O[C@@H](c3ccccc3)[C@@H](c3ccccc3)N2[C@@H](c2ccc(OCCOC(=O)[C@H]3C[C@H]4C(=O)N[C@@H](CCCCN(C)C)C(=O)N4[C@H]3c3cccc(OCCO)c3)cc2)[C@]12C(=O)Nc1ccc(I)cc12 | 1.4 | -2.45 | 0.713 | -0.0131 | -0.12 | 0.108 | 0.0671 | 1.18 | 0.811 | 1.27
8 | COc1ccc(C(O)C2C=CC3C(=O)N(C)C(=O)C3N2N(c2ccccc2)c2ccccc2)c2ccccc12 (stereo not given) | -0.452 | 0.352 | 0.0468 | -0.078 | -0.511 | 0.0328 | -0.0011 | 0.0984 | 1.68 | 0.429
9 | C=CCNC(=O)[C@@H]1[C@H]2C(=O)O[C@H](c3ccccc3)[C@H](c3ccccc3)N2[C@H](c2ccc(OCCO)cc2)[C@@]12C(=O)N(C(=O)OCCOC)c1ccc(C#CCC(C(=O)OC)C(=O)OC)cc12 | 0.805 | -1.5 | 0.969 | 1.61 | 0.105 | -0.0302 | 0.199 | 0.804 | 1.03 | 1.26
10 | C=CCN1C(=O)[C@]2(Cc3ccccc3)N=C(c3ccc(OCCCO)cc3)O[C@@H]2c2ccccc21 | 1.45 | -1.84 | 0.993 | 0.893 | -0.672 | -0.0519 | 0.531 | -0.802 | 0.251 | 1.04
11 | O=C1O[C@@H](c2ccccc2)[C@@H](c2ccccc2)N2[C@@H](c3ccc(OCCO)cc3)[C@]3(C(=O)Nc4ccc(C#CCCO)cc43)[C@@H](C(=O)NC[C@H](O)c3ccccc3)[C@H]12 | 1.4 | -1.25 | 0.25 | 0.604 | 0.174 | 0.119 | 0.493 | -0.398 | 1.09 | 1.24
12 | O=C(O)[C@@]1(CCS(=O)(=O)c2ccccc2)N=C(c2ccc(OCCCO)cc2)O[C@H]1c1ccccc1 | 1.32 | -0.124 | -0.665 | 2.47 | 0.967 | -0.0084 | 0.0639 | 1.1 | 1.08 | 0.524
13 | CN1CCC(CCCO)=CC1c1cccs1 (stereo not given) | -1.03 | -0.132 | -0.0692 | -0.949 | -0.431 | -0.176 | -0.0474 | -0.305 | 0.427 | -0.0493
14 | CS(=O)(=O)CCOC(=O)C1=CC(CCCO)=CC(c2ccc(CN3CCCC3)cc2)N(Cc2cccc(OC(F)(F)F)c2)C=C1C(=O)OCCS(C)(=O)=O (stereo not given) | 1.22 | -2.99 | 0.558 | 0.784 | 0.217 | 0.133 | 0.0434 | -0.149 | 1.17 | 0.822
15 | C=CCC(OC(C)=O)[C@@H]1[C@@H](N(Cc2ccc(-c3cccc(C(F)(F)F)c3)o2)C(=O)c2cccc3ccccc23)c2cc(OCCCO)ccc2N1C(=O)Cc1ccc2ccccc2c1 (stereo not given in full) | -0.168 | 0.395 | -0.648 | 0.0134 | 0.242 | -0.0597 | 0.123 | -0.398 | 0.0212 | 0.794
16 | CC(C)[C@@H](C(=O)O)n1cc(C2(O)CCCCC2)nn1 | 0.875 | -0.465 | 0.21 | 0.539 | 0.0141 | -0.201 | -0.0738 | -0.0809 | 0.563 | 0.184
17 | C=C(/C(=C/C[C@H](OC(C)=O)c1ccc(OCCO)cc1)c1cc(C(=O)OC)ccc1OC)C(C)C | 1.16 | -1.19 | 0.323 | 1.17 | 0.116 | -0.0721 | -0.2 | 0.775 | 1.2 | 0.179

Row | Compound | composite z-score [1] | z-score [2] | composite z-score [3] | composite z-score [4] | composite z-score [5] | composite z-score [6] | composite z-score [7] | composite z-score [8] | composite z-score [9] | composite z-score [10]
18 | CO[C@H]1O[C@H](CO)[C@@H](OC(=O)Nc2ccccc2-c2ccccc2)[C@H](OC(=O)Nc2ccccc2-c2ccccc2)[C@@H]1OC(=O)Nc1ccccc1-c1ccccc1 | 0.538 | -1.77 | 0.292 | 1.74 | 0.459 | -0.0196 | -0.0769 | 0.799 | 0.146 | 0.818
19 | O=C1[C@H]2C=C(Br)[C@H](C[C@@H]2OCCCCCCO)[C@@]12CO2 | -1.01 | -3.2 | -0.057 | -0.714 | -1.44 | -0.006 | -0.106 | -0.234 | 0.0589 | -1.17
20 | CC(c1ccccc1)C(O)C1C=CC2C(=O)N(C)C(=O)C2N1NC(=O)OC(C)(C)C (stereo not given) | 0.664 | 0.658 | -0.0606 | 2.55 | 0.265 | 0.0377 | -0.273 | 1.54 | 2.11 | 1.29
21 | COCCOC(=O)N1C(=O)[C@@]2(c3cc(C#Cc4ccc(OC)cc4)ccc31)[C@H](c1ccc(O)cc1)N1[C@H](c3ccccc3)[C@H](c3ccccc3)OC(=O)[C@H]1[C@@H]2C(=O)Nc1nc2ccccc2s1 | 1.37 | -1 | 0.389 | 1.18 | 0.907 | -0.0778 | -0.262 | -0.129 | 0.373 | 0.912
22 | CCCCCN1CC=CC23O[C@@H]4C=CCOC(=O)[C@@H]4[C@H]2C(=O)N(C(C)CO)[C@@H]3C1=O (stereo not given in full) | -0.967 | 1.01 | -1.39 | -0.0225 | -0.0583 | -0.176 | -0.0146 | 1.04 | -0.901 | -0.394
23 | O=C1C2C=CC(C(O)c3c(F)cccc3Cl)N(Nc3ccccc3F)C2C(=O)N1c1ccccc1 (stereo not given) | 1.43 | -0.665 | -0.165 | 1.24 | 0.265 | 0.0136 | 0.701 | 0.933 | 1.43 | 0.543
24 | O=C1OCCC=C[C@H]2OC34C=CCN(Cn5nnc6ccccc65)C(=O)[C@H]3N(CCO)C(=O)[C@@H]4C12 (stereo not given in full) | -1.59 | -0.772 | -2.07 | -0.4 | 0.262 | -0.252 | -0.262 | 0.328 | -0.618 | 1.1
25 | Cc1ccc(S(=O)(=O)N2C[C@@H](C(=O)O)[C@H](Sc3ccccc3)C[C@H]2c2ccccc2)cc1 | 1.14 | -0.697 | 0.0026 | 1.61 | -0.127 | 0.0775 | 0.0684 | 1.45 | 1.97 | 0.729
26 | CN1C(=O)C2C=CC(C(O)c3c(F)cccc3Cl)N(NC(=O)OC(C)(C)C)C2C1=O (stereo not given) | 1.3 | -0.28 | -0.0662 | 2.03 | 0.498 | 0.0718 | -0.167 | 1.46 | 2.03 | 1.35
27 | COc1ccc(NN2C(C(O)c3ccc(N(C)C)cc3)C=CC3C(=O)N(C4CCCCC4)C(=O)C32)cc1 (stereo not given) | 1.42 | -0.581 | -0.146 | 1.21 | 0.651 | 0.351 | -0.0248 | 0.42 | 1.22 | 1.72
28 | C=C(CCCC)C(=O)CC[C@H](OC(=O)c1cccnc1)c1ccc(OCCO)cc1 | -0.574 | -3.61 | -0.327 | -0.556 | -0.736 | -0.0455 | 0.296 | 0.406 | 0.656 | 0.551
29 | COC(=O)c1c(CC[C@@H](CO)NC(=O)N[C@@H](Cc2ccccc2)Cn2cc(-c3ccccn3)nn2)oc(C(=O)N2CCOCC2)c1C(=O)OC | -0.593 | 0.209 | 0.0348 | -0.194 | 0.0715 | -0.204 | 0.0796 | 0.151 | 0.167 | 0.0762
30 | COc1ccc([C@H]2OC[C@@H]3CCC(=O)N32)cc1 | 0.493 | 0.574 | 0.556 | -0.313 | -0.525 | -0.18 | 0.0062 | -0.324 | 0.493 | -0.122
31 | OCC1C=C(/C=C/c2ccccc2)CN1Cc1ccccc1Br (stereo not given) | -0.119 | -1.92 | 1.14 | 0.776 | -0.265 | 0.0375 | -0.0553 | -0.266 | 0.289 | 1.12
32 | O=C1C2C=CC(C(O)c3ccc(-c4ccccc4)s3)N(Nc3ccccc3)C2C(=O)N1c1ccccc1 (stereo not given) | 1.47 | -0.978 | -0.44 | 1.45 | 0.133 | 0.105 | 0.634 | 1.38 | 0.537 | 1.46
33 | CN(C)CCCCCCNC(=O)[C@@H]1C[C@@H]2C(=O)N[C@@H](CCCC[N+](C)(C)C)C(=O)N2[C@@H]1c1ccc(O)cc1 | -1.27 | 1.61 | 0.839 | -1.01 | -0.702 | -0.216 | -0.358 | -0.277 | 0.964 | 0.257
